Test results taken from the supplement of paper PMC6853941.

System: MCF10A
Experiment: perturbation Mahalanobis distance of morphological profile vs DMSO controls (Mahalanobis distance (SD units)); higher = stronger morphological change, active = 7 or more
Details: screen batch: Batch1_Mahalanobis_Distance; 72 h
Description: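 MCF10A cells were seeded onto drugs dispensed acoustically into 384-well plates, using one dose per drug chosen from its human peak plasma concentration, and incubated for 72 h at 37 °C. Cells were stained for DNA, tubulin and mitochondria and imaged; 78 CellProfiler features were extracted, plate-normalised and compared with DMSO wells.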

Row | SMILES | perturbation Mahalanobis distance
1 | CC(=O)NO [Acetohydroxamic Acid] (523.5 µM) | 4.11 (inactive)
2 | CC(C)NCC(O)COc1ccc(CC(N)=O)cc1 (stereo unspecified) [Atenolol] (18.8 µM) | 2.37 (inactive)
3 | COc1cc(C(=O)NCc2ccc(OCCN(C)C)cc2)cc(OC)c1OC [Trimethobenzamide] (257.426.762 µM) | 2.9 (inactive)
4 | CCOC(=O)C(C)(C)Oc1ccc(Cl)cc1 [Clofibrate] (325.5 µM) | 6.08 (inactive)
5 | NCCCC(N)(C(=O)O)C(F)F (stereo unspecified) [Eflornithine] (319.5 µM) | 2.24 (inactive)
6 | CC1(C)C[C@@H]1C(=O)N/C(=C\CCCCSC[C@H](N)C(=O)O)C(=O)O [Cilastatin] (153.4 µM) | 3.43 (inactive)
7 | NCCc1ccc(O)c(O)c1 [Dopamine] (2.5 µM) | 4.23 (inactive)
8 | Nc1nc(=O)c2ncn(COC(CO)CO)c2[nH]1 [Ganciclovir] (98 µM) | 3.22 (inactive)
9 | CCCCN1C[C@H](O)[C@@H](O)[C@H](O)[C@H]1CO [Miglustat] (92.6 µM) | 2.56 (inactive)
10 | CN(C)CCCC1(c2ccc(F)cc2)OCc2cc(C#N)ccc21 (stereo unspecified) [Citalopram] (3.1 µM) | 2.77 (inactive)
11 | N=C(N)c1ccc(OCCCCCOc2ccc(C(=N)N)cc2)cc1 [Pentamidine] (7.4 µM) | 7.67 (active)
12 | COC(=O)[C@H](c1ccccc1Cl)N1CCc2sccc2C1 [Clopidogrel] (0.12 µM) | 3.1 (inactive)
13 | COc1cnc(NS(=O)(=O)c2ccc(N)cc2)nc1 [Sulfameter] (322.8 µM) | 6.64 (inactive)
14 | O=c1n(CCCN2CCN(c3cccc(Cl)c3)CC2)nc2ccccn12 [Trazodone] (21.5 µM) | 2.62 (inactive)
15 | c1ccc([C@H]2CN3CCSC3=N2)cc1 [Levamisole] (11.7 µM) | 2.32 (inactive)
16 | COc1cc(C(=O)NS(=O)(=O)c2ccccc2C)ccc1Cc1cn(C)c2ccc(NC(=O)OC3CCCC3)cc12 [Zafirlukast] (0.26 µM) | 2.19 (inactive)
17 | CC12CC3CC(C)(C1)CC(N)(C3)C2 [Memantine] (1.3 µM) | 4.28 (inactive)
18 | NC(=O)N[C@@H](CCC(=O)O)C(=O)O [Carglumic Acid] (68.4 µM) | 2.14 (inactive)
19 | CO[C@H]1/C=C/O[C@@]2(C)Oc3c(C)c(O)c4c(c3C2=O)C2=NC3(CCN(CC(C)C)CC3)NC2=C(NC(=O)/C(C)=C\C=C\[C@H](C)[C@H](O)[C@@H](C)[C@@H](O)[C@@H](C)[C@H](OC(C)=O)[C@@H]1C)C4=O [Rifabutin] (0.89 µM) | 6.13 (inactive)
20 | CCN(CC)C(=O)N1CCN(C)CC1 [Diethylcarbamazine] (6.3 µM) | 2.96 (inactive)

Same assay, conditions: screen batch: Batch2_Mahalanobis_Distance; 72 h

Row | SMILES | perturbation Mahalanobis distance
21 | CC(=O)NO [Acetohydroxamic Acid] (523.5 µM) | 4.24 (inactive)
22 | CC(C)NCC(O)COc1ccc(CC(N)=O)cc1 (stereo unspecified) [Atenolol] (18.8 µM) | 2.25 (inactive)
23 | COc1cc(C(=O)NCc2ccc(OCCN(C)C)cc2)cc(OC)c1OC [Trimethobenzamide] (257.426.762 µM) | 5.46 (inactive)
24 | CCOC(=O)C(C)(C)Oc1ccc(Cl)cc1 [Clofibrate] (325.5 µM) | 2.81 (inactive)
25 | NCCCC(N)(C(=O)O)C(F)F (stereo unspecified) [Eflornithine] (319.5 µM) | 2.74 (inactive)
26 | CC1(C)C[C@@H]1C(=O)N/C(=C\CCCCSC[C@H](N)C(=O)O)C(=O)O [Cilastatin] (153.4 µM) | 3.46 (inactive)
27 | NCCc1ccc(O)c(O)c1 [Dopamine] (2.5 µM) | 4.04 (inactive)
28 | O=C(Nc1ccc([N+](=O)[O-])cc1Cl)c1cc(Cl)ccc1O [Niclosamide] (5.3 µM) | 5.7 (inactive)
29 | Nc1nc(=O)c2ncn(COC(CO)CO)c2[nH]1 [Ganciclovir] (98 µM) | 3.75 (inactive)
30 | CCCCN1C[C@H](O)[C@@H](O)[C@H](O)[C@H]1CO [Miglustat] (92.6 µM) | 3.14 (inactive)
31 | CN(C)CCCC1(c2ccc(F)cc2)OCc2cc(C#N)ccc21 (stereo unspecified) [Citalopram] (3.1 µM) | 2.43 (inactive)
32 | N=C(N)c1ccc(OCCCCCOc2ccc(C(=N)N)cc2)cc1 [Pentamidine] (7.4 µM) | 9.96 (active)
33 | COC(=O)[C@H](c1ccccc1Cl)N1CCc2sccc2C1 [Clopidogrel] (0.12 µM) | 2.59 (inactive)
34 | COc1cnc(NS(=O)(=O)c2ccc(N)cc2)nc1 [Sulfameter] (322.8 µM) | 3.67 (inactive)
35 | O=c1n(CCCN2CCN(c3cccc(Cl)c3)CC2)nc2ccccn12 [Trazodone] (21.5 µM) | 3.12 (inactive)
36 | c1ccc([C@H]2CN3CCSC3=N2)cc1 [Levamisole] (11.7 µM) | 2.52 (inactive)
37 | COc1cc(C(=O)NS(=O)(=O)c2ccccc2C)ccc1Cc1cn(C)c2ccc(NC(=O)OC3CCCC3)cc12 [Zafirlukast] (0.26 µM) | 1.99 (inactive)
38 | CC12CC3CC(C)(C1)CC(N)(C3)C2 [Memantine] (1.3 µM) | 3.3 (inactive)
39 | NC(=O)N[C@@H](CCC(=O)O)C(=O)O [Carglumic Acid] (68.4 µM) | 2.6 (inactive)
40 | CO[C@H]1/C=C/O[C@@]2(C)Oc3c(C)c(O)c4c(c3C2=O)C2=NC3(CCN(CC(C)C)CC3)NC2=C(NC(=O)/C(C)=C\C=C\[C@H](C)[C@H](O)[C@@H](C)[C@@H](O)[C@@H](C)[C@H](OC(C)=O)[C@@H]1C)C4=O [Rifabutin] (0.89 µM) | 3.99 (inactive)
41 | CCN(CC)C(=O)N1CCN(C)CC1 [Diethylcarbamazine] (6.3 µM) | 2.16 (inactive)
